Where “and” joins values, the source holds several entries; their conditions need not be identical. Equal values may be shown once. This is part of a sample that, as a whole, favours compounds with a hit. Of some 83,000 tested, about 20% had one in any assay.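 Results are percent growth after 48 hours of single-concentration exposure. 100 means growth as in untreated cells, lower positive values show inhibition; negative values down to -100 show cell death.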 Values without a mark were called inactive. Calls of active or inactive are those of the source. The calls were made as follows: active = growth percent below 10; inactive = the rest.

The source of these data is PubChem BioAssay (NCI).

Test in all cases: NCI-60 one-dose screen, 48 h (100 = growth as untreated, 0 = no growth, -100 = all killed)
Common to all, as to conditions: 10 µM unless noted

The subject of test [1] is NCI-H23 lung.
The test system of test [2] is NCI-H226 lung.
Test [3] deals with HOP-62 NSCLC.
Test [4] relates to NCI-H460 lung.
In test [5] the test system is HOP-92 NSCLC.
Test [6] deals with NCI-H522 lung.
Test [7] has as its system A549/ATCC NSCLC.
Test [8] concerns 786-0 renal.
For test [9], the system named is COLO 205 colon.
In test [10] the test system is DU-145 prostate.
Test [11] deals with K-562 leukemia.
The test system of test [12] is MALME-3M melanoma.
For test [13], the system named is MDA-MB-231 breast.
Test [14] deals with RXF 393 renal.
For test [15], the system named is SF-268 CNS.
In test [16] the test system is SF-295 CNS.
Test [17] relates to SF-539 CNS.
Test [18] has as its system UACC-257 melanoma.
Test [19] relates to M14 melanoma.
Test [20] concerns NCI-H322M lung.

In the case of `CC1=CC(=Nc2ccc(N(CCCl)CCCl)cc2)C=C(C)C1=O`, the growth in [1] was 23%; in test [2], 44.5%; in [3], 36.5%; in test [4] it was 7.26% (active); in test [5], -30.7% (active); in test [6], -87.2% (active). The growth is 38.4% in test [7]; 21% in test [8]; 39.5% in test [9]; -39.4% (active) in test [10]; 17.4% in test [11]; 8.43% (active) in test [12]. The growth in test [13] is 40.8%; in test [14], -80.3% (active); in [15], -9.09% (active); in [16], 14.9%; in [17], 4.45% (active); in test [18] it was 19.3%. In test [19], the growth was 29.5%.

Consider `CC1(C)CN=C(NN=C(/C=C/c2ccc(C(F)(F)F)cc2)/C=C/c2ccc(C(F)(F)F)cc2)NC1`, for which the growth was -43% (active) in test [1]; -15.1% (active) in test [2]; 31.4% in [20]; -85.5% (active) in test [3]; -76.6% (active) in test [6]; -90.2% (active) in test [8]. The growth in [9] is -91.6% (active); in [10], -13.7% (active); in [11] it was -37.5% (active); in [12] it was -58.8% (active); in test [13], -83.1% (active); in [15] it was -34.5% (active). The growth in test [16] is -70.8% (active); in test [17], -78.4% (active); in test [18] it was -45.9% (active); in test [19], -71.7% (active).

Regarding `CC1(C)C2CCC1(CS(=O)(=O)O)C(=O)C2` (configuration not stated), the growth in test [1] is 108% and 105%; in test [2], 128% and 102%; in test [20], 90.2% and 99.1%; in test [4], 111% and 108%; in [5], 66.9% and 99.9%; in test [6], 95.4% and 107%. The growth in test [7] is 96.6% and 96.8%; in test [8] it was 101% and 98.8%; in test [9] it was 92.9% and 132%; in test [10], 109% and 125%; in test [11], 99.8% and 123%; in test [12] it was 85.1% and 105%. The growth in test [13] was 94.9% and 108%; in test [14], 137% and 123%; in test [15], 107% and 105%; in [16], 101% and 100%; in test [17], 91% and 112%; in test [18] it was 99.5% and 96.6%. Besides, in test [19], the growth is 98% and 105%.

With `CC[C@H](C)[C@H](NC(=O)[C@H]1CCCCN1C)C(=O)N(C)[C@H](CCc1nc(C(=O)N[C@@H](Cc2ccccc2)C[C@H](C)C(=O)O)cs1)C(C)C`, the growth was 29.9% in test [1]; 31% in [2]; 49.9% in test [20]; 12.6% in test [3]; 30.3% in test [5]; -6.97% (active) in test [6]. For the same compound, the growth in test [7] was 22.4%; in test [8] it was 31.8%; in [9], -37.9% (active); in [10] it was 9.58% (active); in test [11], 6.62% (active); in test [12] it was 78.4%. The growth was 11.2% in test [13]; 31.8% in test [14]; 20.9% in test [15]; -1.24% (active) in test [16]; -12.9% (active) in [17]; 53.4% in [18]. For the same compound, the growth in test [19] is 4.31% (active).

Consider `CCCCCCCCCCCCCCCC[n+]1ccccc1`, for which the growth in [1] is -38.3% (active) and -24.8% (active); in [2], -77.3% (active) and -0.958% (active); in test [3], -84.4% (active) and -49.3% (active); in test [4], -88.3% (active) and -83.1% (active); in [5] it was -48.4% (active) and -41.7% (active); in test [6], -57.3% (active) and -67.7% (active). The growth in test [7] was -61.4% (active); in test [8], -73% (active) and -92.8% (active); in [9] it was -77.6% (active) and -71.5% (active); in [10], -74.4% (active) and -12.9% (active); in test [11], -44.3% (active) and 0.871% (active); in test [12], -56.5% (active) and -38% (active). For the same compound, the growth in [13] was -40.7% (active) and -32.7% (active); in test [14], -86.7% (active); in [15], -58.9% (active) and -32.7% (active); in test [16] it was -69.1% (active) and -56.5% (active); in [17], -70.3% (active) and -27.4% (active); in [18], -52.2% (active) and -26.1% (active). The growth in test [19] was -49% (active) and -77.5% (active).

For the compound `COCC1OC2OC3C(COC)OC(OC4C(COC)OC(OC5C(COC)OC(OC6C(COC)OC(OC7C(COC)OC(OC8C(COC)OC(OC1C(O)C2O)C(O)C8O)C(O)C7O)C(O)C6O)C(O)C5O)C(O)C4O)C(O)C3O` (configuration not stated) (tested in a mixture with another compound), the growth in [1] is 102%; in test [2] it was 102%; in test [20], 134%; in test [4], 109%; in test [6] it was 109%; in test [7], 109%. Besides, the growth was 139% in [8]; 127% in test [9]; 113% in test [10]; 99.5% in test [11]; 127% in test [12]; 115% in test [13]. Further, the growth in test [14] is 129%; in test [15], 105%; in test [16] it was 111%; in test [17], 111%; in test [18], 117%; in [19] it was 105%.

On to `Cc1ccc(C(=O)O[C@H](C(=O)O)[C@H](OC(=O)c2ccc(C)cc2)C(=O)O)cc1`, for which the growth in [1] was 102%; in test [2], 104%; in [20], 104%; in test [3] it was 110%; in test [6] it was 119%; in [7] it was 103%. Also, the growth in test [8] was 101%; in [9] it was 108%; in [10] it was 110%; in [11], 89.9%; in test [12] it was 107%; in test [14], 115%. Further, the growth in test [15] was 105%; in [16], 118%; in test [17], 102%; in test [18], 94%; in test [19], 100%.
